# Compounds with a hit are over-represented: about 7.3% of the library has one in this group of screens.
# Rab9 prom act = activates the Rab9 promoter. Huh7 Rab9 promoter-luciferase reporter, luminescence, 24 h. Potency, µM (titrated, usually from 9.22 µM), without a hit: top-dose activation, negative = inhibition, hits mostly activators. 320,000 tested, 2.8% active. AID 485297; further: % of control where 0% means no effect; nearly all actives have a fitted effect of over 60% in size
#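 Luminescence read-out: Huh7 cells stably expressing Rab9-luciferase, treated 24 h with compound at 37 °C, then lysed with luciferase reagent for 10 min at ambient before reading.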
# NPC1 promoter act = NPC1 promoter activation. Huh7 NPC1 promoter luciferase reporter, 24 h. Potency, µM (series often up to 9.22 µM), without a hit: top-dose activation, actives largely listed as activators. 320,000 tested, 2.4% active. AID 485313; further: % of control where 0% means no effect; nearly all actives have a fitted effect of over 60% in size
#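 Luciferase expression driven by the NPC1 promoter was measured in stably transfected Huh7 cells after a 24 h compound incubation, using a luciferase reagent and a luminescence read.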
# FLuc modulator = inhibits or activates purified firefly luciferase, miR-21 counter-screen; P08659; purified FLuc, Km substrates, luminescence inhibition; Potency, µM (highest dose often 57.5 µM), for inactives: at the highest dose activity change, negative = inhibition, most hits filed as inhibitors; 360,000 tested, 6.9% active; AID 588342;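 further: plate controls were vehicle for no effect and reference inhibitor for full effect; nearly all actives have a fitted effect of over 55% in size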
# Target sequence (P08659 whole entry, looked up): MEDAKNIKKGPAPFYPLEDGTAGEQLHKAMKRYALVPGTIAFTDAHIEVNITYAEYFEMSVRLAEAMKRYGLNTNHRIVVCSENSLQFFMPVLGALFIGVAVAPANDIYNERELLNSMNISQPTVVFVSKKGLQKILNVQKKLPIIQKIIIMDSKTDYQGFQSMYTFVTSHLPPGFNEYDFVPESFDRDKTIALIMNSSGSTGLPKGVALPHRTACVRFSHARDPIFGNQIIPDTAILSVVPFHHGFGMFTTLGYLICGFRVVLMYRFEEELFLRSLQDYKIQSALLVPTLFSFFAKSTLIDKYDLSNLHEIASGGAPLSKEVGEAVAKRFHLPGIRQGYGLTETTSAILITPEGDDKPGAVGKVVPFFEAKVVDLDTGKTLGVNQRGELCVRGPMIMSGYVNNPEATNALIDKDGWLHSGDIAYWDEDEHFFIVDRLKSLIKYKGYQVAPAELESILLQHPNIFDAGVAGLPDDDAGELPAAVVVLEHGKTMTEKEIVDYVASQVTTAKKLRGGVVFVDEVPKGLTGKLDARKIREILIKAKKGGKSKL
#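 Biochemical qHTS of compounds, final roughly 60 µM downward over six points, against 10 nM purified firefly luciferase using Km concentrations of substrates (10 uM D-luciferin, 10 uM ATP) in Tris acetate pH 7.5 buffer; luminescence output.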
# ELG1 genotoxic = genotoxicity induction in ELG1-luciferase HEK293T cells; HEK293T ELG1-luciferase reporter, luminescence, 16 h; 330,000 tested, 1.3% active; Potency, µM (titrated, usually from 46 µM), inactives show at the top dose activity change, positive = activation, actives largely listed as activators; AID 504466; further: % of control where 0% means no effect; nearly all actives have a fitted effect of over 60% in size
#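 ELG1-luciferase HEK293T cells, 2,000/well; compound pinned in; 16 hr, 37 °C, 5% CO2; ONE-Glo, 30 min RT; luminescence on CCD imager.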
# SMN2 splice up = increases expression of the SMN2 splice variant. HEK293 SMN2-luciferase splicing reporter, luminescence, 30-36 h. Potency, µM (highest dose often 46.1 µM), for inactives: at the top dose activity change, positive = activation, usual class: activators. 210,000 tested, 2.8% active. AID 1458; further: % of control where 0% means no effect; nearly all actives have a fitted effect of over 55% in size
#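 HEK293 cells carry an SMN2 minigene-luciferase reporter in which exon 7 inclusion puts luciferase in frame. Cells were seeded at 2000 cells/well, attached for 10-12 hours, then exposed to compounds for 30-36 hours at 37C before ONE-Glo luminescence.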
# p53 reactivator = re-activators of mutant p53; 320,000 tested, 0.063% active; Potency, µM (highest dose often 92.2 µM), inactives show at the highest dose activity change, positive = activation, usual class: activators; AID 504706; H1299 p53-A138V BP100-luciferase reporter, luminescence, 24 h; further: % of control where 0% means no effect; nearly all actives have a fitted effect of over 45% in size
#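 p53-null H1299 cells stably carrying temperature-sensitive p53-A138V and a BP100-luciferase reporter were pinned with compounds (4-point, 1:5 series) and held 24 hrs at 37 deg C. Luminescence was read 10 min after detection reagent.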
# * marks the source's active call; other numbers are inactive results; ? = inconclusive; / = no result given; [ ] = dose if it differs, or a comment. The call rests on the fitted dose curve; in most records, active means well fitted curve in the direction sought with a large enough effect; inconclusive means small, poorly fitted or top-dose-only effect, or another doubt; inactive means no such curve, though single readings can be large; an effect the other way counts as inactive or inconclusive. Potency means the concentration at half of the fitted maximal effect.
SMILES,Rab9 prom act,NPC1 promoter act,FLuc modulator,ELG1 genotoxic,SMN2 splice up,p53 reactivator
C#CCN1C(=O)S/C(=C\c2ccc(N3CCOCC3)cc2C)C1=O,2.82µM*,?,2.39µM*,?,22.2%,14.6%
c1ccc(N2CCCC3(CCNCC3)C2)nc1,/,/,/,/,7.8%,/
C/C(=N\OC(=O)NC(C)C)c1sc(-c2ccc(Cl)cc2)nc1C,?,?,13.5µM*,?,?,4.1%
O=C(CN1CCN(Cc2ccc(Cl)cc2)C1=O)N1CCC2(CC1)OCCO2,-3.2%,-2.0%,13.2%,-0.8%,-7.1%,2.8%
O=C1NC(=O)N(c2ccc3c(c2)OCO3)C(=O)/C1=C\c1ccsc1,2.2%,-4.1%,23.9µM*,-1.4%,/,5.0%
O=c1c2ccccc2nc(-c2ccc(-c3ccccc3)cc2)n1-c1ccncc1,-2.7%,-1.2%,16.9µM*,-3.6%,-20.5%,-9.9%
CNC(=O)[C@@H]1C[C@H]1[C@@H](NP(=O)(c1ccccc1)c1ccccc1)c1ccccc1,/,/,/,/,12.6µM*,/
C/C(=C\C(=O)c1ccc(Br)cc1)NCc1ccccc1,18.4%,1.1%,23.9µM*,?,-3.8%,18.7%
CC(=O)OC1CC2C(C)(C)C(O)C=C[C@@]2(C)C2CC[C@]3(C)C(=CC(=O)OC3c3ccoc3)[C@]12C (some centres undefined),/,/,/,/,-39.5%,/
O=C(c1ccc(CNS(=O)(=O)c2ccccc2)cc1)N1CCC2(CC1)OCCO2,3.55µM*,?,?,?,-38.2%,?
Nc1c(C(=O)Nc2ccc(Cl)cc2)sc2nc3c(cc12)N1CCC3CC1,/,/,-14.8%,/,-4.6%,/
Cn1c(=O)cc(SCC(=O)N2CCC3(CC2)OCCO3)c2ccc(Cl)cc21,-2.4%,-1.3%,1.0%,14.2%,20µM*,-18.3%
Cc1c(C(c2ccc(Br)cc2)c2c(O)c3ccccc3oc2=O)c(=O)n(-c2ccccc2)n1C (centres undefined),-7.4%,-5.0%,12µM*,6.2%,-12.3%,-4.8%
O=C1NC(=O)N(c2cccc(Cl)c2)C(=O)/C1=C\c1ccc(Sc2nc3ccccc3[nH]2)o1,-1.4%,-1.8%,23.9µM*,0.1%,7.0%,-8.1%
CC(=O)OC(CC(=O)O)C[N+](C)(C)C (centres undefined),-7.1%,-2.3%,4.7%,-5.6%,12.6µM*,1.1%
CN1CC[C@@]2(CCCN(C(=O)Oc3ccccc3)C2)C1,/,/,/,/,-4.3%,/
Nc1c(C(=O)Nc2cccc(Br)c2)sc2nc3c(cc12)N1CCC3CC1,/,/,12µM*,/,-31.1%,/
O=C(O)c1cc[c]([Hg][Cl])cc1,6.7%[46.1 µM],9.3%[46.1 µM],6.75µM*,-2.1%,-0.4%,5.4%
COc1ccccc1N(CC(=O)NC1CCCCC1)C(=O)c1cnn(C(C)C)c1,-1.8%,0.2%,-0.1%,0.8%,4.5%,-7.7%
CN(C)CCC(C#N)(c1ccccc1)c1ccccc1,/,/,/,/,-8.3%[9.22 µM],/
O=C(O)C[SH+]CC(=O)O.O=C(O)C[SH+]CC(=O)O.[Cu],/,/,/,/,2.4%[9.22 µM],/
CCc1c(C(=O)OC)ncc2[nH]c3cc(OC)c(OC)cc3c12,/,/,/,/,-11.3%,/
O=C1NC(=O)N(c2ccc3c(c2)OCO3)C(=O)/C1=C/c1ccc(N2CCCCC2)o1,0.8%,-5.9%,-10.1%,10.0%,-15.6%,-2.0%
Cc1ccc(-c2nc3ccccc3c(=O)n2-c2ccncc2)cc1,10.2%,-0.6%,-1.4%,-0.2%,-7.9%,14.6%
O=C1NC(=O)N(CCNc2ncc(C(F)(F)F)cc2Cl)C(=O)C1/C=N/OCc1c(F)cccc1Cl (centres undefined),-0.9%,-4.2%,-4.7%,0.5%,-44.3%,3.9%
SMILES,Rab9 prom act,NPC1 promoter act,FLuc modulator,ELG1 genotoxic,SMN2 splice up,p53 reactivator
CCC(=O)Nc1ccc(C(=O)OCc2ccccc2Cl)cc1,?,?,19µM*,14.9%,-14.4%,16.2%
CCC(=O)c1ccc(OC(=O)N(C)c2ccccc2)cc1,2.24µM*,2.82µM*,?,14.6µM*,11.2µM*,?
O=C1NC(=O)N(c2ccc3c(c2)OCO3)C(=O)/C1=C\c1ccc(-c2ccccc2C(=O)O)o1,-3.3%,-4.0%,15.1µM*,0.5%,/,-0.6%
O=C1NC(=O)N(c2ccccc2F)C(=O)/C1=C/c1ccc(Sc2nc3ccccc3[nH]2)o1,-5.1%,0.7%,?,0.5%,3.2%[1.84 µM],-2.4%
CCNC(C)(C)[C@@H](SS)c1ccc(Br)cc1,/,/,/,/,-10.5%[9.22 µM],/
Cc1ccc(C(=O)Nc2nc3ccccc3n2CCN2CCCC2)cc1,?,15.3%,10.7µM*,4.61µM*,/,?
N#CC(C#N)=NNc1ccc([N+](=O)[O-])cc1,-6.8%,0.1%,16.9µM*,-10.8%,/,?
CC1=C(O)C(=O)C=C2C1=CC=C1[C@]2(C)CC[C@@]2(C)C3C[C@](C)(C(=O)O)CC[C@@]3(C)CC[C@@]12C (some centres undefined),/,/,/,/,-94.5%,/
C[N+]1(C)[C@@H]2CC(OC(=O)[C@@H](CO)c3ccccc3)C[C@@H]1[C@H]1O[C@H]12 (some centres undefined),/,/,/,/,-0.8%[9.22 µM],/
CCCn1c(C(=O)c2ccccc2)nc2ccccc21,-3.3%,0.2%,-13.5%,-0.2%,-24.3%,-1.4%
Cc1cc(C(=O)Nc2ccc(CC(=O)O)cc2)c(C)o1,3.0%,-7.8%,10.7µM*,0.2%,/,-13.7%
O=C(O)c1ccc(-n2c(O)c(/C=C3\C=Nc4ccccc43)c(=O)[nH]c2=O)cc1,-4.5%,2.1%,19µM*,0.4%,/,1.9%
Cc1cc(C=C2C(=O)N(C)C(=S)N(C)C2=O)c(C)n1-c1ccncc1,-6.4%,-2.7%,26.9µM*,8.1%,/,-3.6%
Cc1cc(C(=O)CS(=O)(=O)c2ccc(F)cc2)cc(C)c1OC(=O)N(C)C,2.82µM*,3.98µM*,10.7µM*,?,6.2%,9.3%
CCNC(=O)O/N=C(\C)c1sc(-c2ccc(Cl)cc2)nc1C,3.55µM*,1.41µM*,2.69µM*,?,28.6%,5.9%
Cc1nc2ccc(NC(=O)C3COc4ccccc4O3)cc2s1 (centres undefined),?,?,12µM*,?,/,12.3%
O=C(/C=C/c1ccccc1)c1c(O)n(CCc2ccccc2)c(=O)[nH]c1=O,-1.9%,-3.4%,3.0%,-0.8%,-86.6%,4.0%
CN(C)C(=O)Oc1c(Cl)cc(Cl)c2ccccc12,12.3%,-2.1%,0.0%,2.2%,2.1%,-4.3%
Cc1ccnc(-n2c(C)cc(C=C3C(=O)N(C)C(=S)N(C)C3=O)c2C)c1,-2.1%,0.7%,19µM*,8.1%,-2.9%,-1.7%
O=Cc1ccc(Cl)cc1Cl,/,/,/,/,-5.0%,/
C=CCCC#N,/,/,/,/,0.7%,/
O=C(O)C[C@H]1OCC=C2CN3CC[C@@]45C6=CC(=O)C(=O)C([N+](=O)[O-])=C6N[C@H]4[C@H]1[C@H]2C[C@@H]35,/,/,/,/,-15.1%[9.22 µM],/
O=C(CN1C(=O)COc2ccccc21)N1CCC2(CC1)OCCO2,-0.5%,0.5%,-0.8%,-0.4%,/,?
Cl/C=C/CCl,/,/,/,/,-12.0%,/

# Screening data as filed in PubChem.
